For assay [1], the target named is Calcium and integrin-binding protein 1 (Homo sapiens) (UniProt Q99828). The assay is described as follows: Primary qHTS for Identification of Calcium Integrin Binding Protein 1 (CIB1) Competitor (AID 1508620).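 Also: GST tagged CIB1 binding a fluorescein labelled alphaIIb integrin peptide tracer; top concentration of the series differs between compounds; % is scaled to controls: 0 for no effect and ±100 for the full control effect.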 In short, it runs like this: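 CIB1-GST (1 uM final) and compound incubated 15 min at room temperature before adding FITC-alphaIIb peptide tracer (100 nM final). Competition for binding read by fluorescence polarization (ex 480, em 540) after another 15 min at room temperature.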
A general note: Quantitative high-throughput screening tests each substance at several concentrations.

For assay [2], the target named is Cytochrome P450 1A2 (Homo sapiens) (UniProt P05177). Put plainly: p450-cyp1a2 (AID 410; calls by dose curve; also: potency is read from the fitted curve at half-maximal effect;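 as to activity change, negative = inhibition: -100% = full effect of reference inhibitor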). In short, it runs like this: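 20nM CYP1A2, 100uM Luciferin-ME (=Km), 100mM KPO4; cpd 10 min RT; +NADPH regen, 60 min RT; stop/detect 20 min; luminescence. Normalized to furafylline 57 uM = full inhibition.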
Assay [3] can be described thus: NFAT Signaling Pathway (AID 444; active = well fitted curve in either direction with a large enough effect, not every such curve was filed as active;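 also: carbachol stimulus at about its EC50 of 1 µM final; % is scaled to controls: 0 for no effect and ±100 for the full control effect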). The settings on record: Jurkat NFAT-bla M1, carbachol, beta-lactamase ratio, 5 h. In short, it runs like this: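 Read-out: CCF4 FRET ratio (460 nm/530 nm) after 1 h RT dye loading, used for %activity and AC50 from titration series. Cells: Jurkat NFAT-β-lactamase/M1 line, treated with compound plus 1 uM carbachol for 5 h, 37 °C.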

Assay [4] has as its target Glucocorticoid receptor (Homo sapiens) (UniProt P04150). The assay is described as follows: GR-GFP Redistribution (AID 450;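 active = compounds whose dose series gives a full or clear partial fitted curve of increased nuclear translocation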; also: potency is read from the fitted curve at half-maximal effect). The settings on record: U2OS GR-GFP nuclear translocation, laser cytometry, 2 h.
For assay [5] the target is unchanged. The assay is described as follows: GR-EFC Redistribution (AID 451; calls by dose curve; also: potency is read from the fitted curve at half-maximal effect). The settings on record: CHO-K1 GR-EFC translocation, beta-gal luminescence, 2 h. In short, it runs like this: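 Translocation of GR-ED fusion to nuclear EA restores b-gal, read by luminescence after 1 h room-temperature detection. Engineered CHO-K1 biosensor cells, 1,000/well, exposed 2 h at 37 C to titrations up to 46 uM final.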

The target in assay [6] is Mitogen-activated protein kinase 10 (Mus musculus) (UniProt Q61831). Put plainly: JNK3 AlphaScreen Assay (AID 530; active = well fitted curve in either direction with a large enough effect, not every such curve was filed as active;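 also: kinase came from lysate of stimulated human HepG2 cells; signal reports phosphorylation of biotinylated GST-cJun 1-79 at Ser73 with 10 µM ATP; % is scaled to controls: 0 for no effect and ±100 for the full control effect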). In short, it runs like this:
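Kinase buffer: 20 mM Tris-HCl pH 7.6, 10 mM MgCl2, 1 mM DTT, 0.1 mM Na3VO4, 0.01% Tween-20; ATP 10 uM. Substrate biotin-GST-cJun(1-79), enzyme from activated HepG2 lysates. Detection by Ser73 phospho-antibody AlphaScreen.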
For orientation: In Alpha technology, singlet oxygen from a donor bead excites a nearby acceptor bead.

Assay [7] has as its target 3',5'-cyclic-AMP phosphodiesterase 4B (Homo sapiens) (UniProt Q07343). Put plainly: qHTS Assay for Inhibitors of PDE-IV (AID 607; active = well fitted activation curve with a large enough effect in the main read-out, with a control signal flat, not every such curve was filed as active; also: % of control where 0% means no effect). Put shortly:
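ACTOne HEK293 cells carry a modified cAMP-gated CNG channel and express endogenous PDE4; plated 1000 cells/well, compounds up to 22.9 uM final. Membrane-potential dye fluorescence (ex 535/em 590) was read; parental cells received 10 uM forskolin + 100 uM RO 20-1724.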

Assay [8] deals with Cytochrome P450 3A4 (Homo sapiens) (UniProt P08684). Put plainly: qHTS Assay for Activators of Cytochrome P450 3A4 (AID 885). Also: nearly all actives have a fitted effect of over 65% in size. Put shortly:
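CYP3A4 activity: Luciferin-PPXE O-dealkylation, 25uM substrate, 200mM KPO4, RT throughout. Read-out is luciferase luminescence; higher values reflect activation.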

A short description of assay [9]: Confirmatory qHTS for small molecule stabilizers of the endoplasmic reticulum resident proteome: Secreted ER Calcium Modulated Protein (SERCaMP) assay (AID 1508628). Also: nearly all actives have a fitted effect of over 40% in size. Also: potency is read from the fitted curve at half-maximal effect. In short, it runs like this: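 GLuc-SERCaMP-expressing SH-SY5Y cells, pretreated 16 h with compound, are challenged with thapsigargin to empty ER calcium stores; after 4 h, coelenterazine is added directly to the medium and luminescence is imaged.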

In assay [10] the target is Lysosomal acid glucosylceramidase (Homo sapiens) (UniProt P04062). The assay is described as follows: Glucocerebrosidase-p2 (AID 348; in the data active = potency below about 10 µM; also: potency is read from the fitted curve at half-maximal effect). The following applies: purified GBA, blue fluorogenic substrate, 40 min. In short, it runs like this:
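Normal human glucocerebrosidase (0.2 nM) with blue fluorogenic substrate (80 uM final) in citrate/phosphate pH 5.9 with 10mM sodium taurocholate, 0.01% tween-20; 40 min RT, NaOH/glycine stop; fluorescence Ex 365/Em 440; AC50 from a titration from 0.6 nM upwards.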

The nature of assay [11]: AP1 Signaling Pathway (AID 357; active = well fitted curve in either direction with a large enough effect, not every such curve was filed as active;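 also: ME-180 reporter cells stimulated with EGF at its EC50 level; % is scaled to controls: 0 for no effect and ±100 for the full control effect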). In short, it runs like this:
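A ratiometric CCF4 readout (405 nm excitation; 460 and 530 nm emission) quantified AP-1-driven beta-lactamase in ME-180 cells after 5 h with compound and EC50 EGF; AC50 values were derived for activators and inhibitors.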

Assay [12] can be described thus: Stat Signaling Pathway (AID 446; active = well fitted curve in either direction with a large enough effect, not every such curve was filed as active). Put shortly:
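Compound effects on IL-6-induced STAT reporter activity were measured in ME-180 cells. After overnight culture, cells were co-treated with 40 pM IL-6 for 5 hrs before beta-lactamase substrate loading at room temperature.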

The nature of assay [13]: qHTS Assay for Lipid Storage Modulators (AID 1519; calls by dose curve). The following applies: Drosophila S3 cells, BODIPY lipid droplet/cell ratio, laser cytometry, cells loaded with oleic acid; for activity change, negative = inhibition: at 57.5 µM (top of the series). Put shortly: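 Cells seeded at 5,000 per well were treated with compounds over a concentration series and loaded with oleic acid (400 uM, as added). Lipid droplet fluorescence (488 nm excitation, 500-530 nm channel) was read by laser-scanning cytometry and normalized to 20 uM Triacsin C.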

A short description of assay [14]: Counterscreen qHTS for small molecule stabilizers of the endoplasmic reticulum resident proteome: GLuc-NoTag assay (AID 1508627).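 Also: SH-SY5Y cells given compound then 100 nM thapsigargin to empty ER calcium; 0% = thapsigargin alone and -100% = DMSO vehicle control.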 Put shortly:
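Counterscreen line: SH-SY5Y-GLuc-NoTag cells, treated with compound 19 hr before a 4 hr, 100 nM thapsigargin calcium depletion. Secreted Gaussia luciferase in the medium was measured by luminescence after coelenterazine was added (0.07x final), with cells unlysed.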
Background: The purpose of a counterscreen is to sort out artefacts and off-target activity.

Assay [15] addresses DNA repair nuclease/redox regulator APEX1 (Homo sapiens) (UniProt P27695). The assay is described as follows: qHTS Validation Assay for Inhibitors of the Human Apurinic/apyrimidinic Endonuclease 1 (APE1) (AID 1705). Put shortly: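 Activity read as rising fluorescence (598 nm emission, 525 nm excitation) from incision of a TAMRA/BHQ-2 duplex carrying a THF abasic site (50 nM). Compound and enzyme sat 15 min at RT before substrate start; signal change between first and third 60-s reads.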

The nature of assay [16]: Primary qHTS for small molecule stabilizers of the endoplasmic reticulum resident proteome: Secreted ER Calcium Modulated Protein (SERCaMP) assay (AID 1508630). Also: % is scaled to controls: 0 for no effect and ±100 for the full control effect. Put shortly: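 The SH-SY5Y reporter protocol was run at 3 concentrations up to 38.3 uM (primary) or 11 concentrations (follow-up): 16 h compound, 100 nM thapsigargin for 4 h, then extracellular luciferase luminescence.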

The mark [17] stands for this setting: measured here: cell count channel max response.
Setting [18] is: measured here: lipid channel max response.

Molecules are shown by their SMILES. “And” between values parts separate entries of the source, which are not always exact repeats. Equal values may be shown once. Results filed as inconclusive are left out. The source made the active and inactive calls. Unless noted, calls follow the shape of the dose curve; as a rule, active = well fitted curve in the direction sought with a large enough effect; inconclusive = small, poorly fitted or top-dose-only effect, or another doubt; inactive = no such curve, though single readings can be large; an effect the other way counts as inactive or inconclusive.

Chain of Calcium and integrin-binding protein 1 (Homo sapiens) (Q99828 whole entry, looked up): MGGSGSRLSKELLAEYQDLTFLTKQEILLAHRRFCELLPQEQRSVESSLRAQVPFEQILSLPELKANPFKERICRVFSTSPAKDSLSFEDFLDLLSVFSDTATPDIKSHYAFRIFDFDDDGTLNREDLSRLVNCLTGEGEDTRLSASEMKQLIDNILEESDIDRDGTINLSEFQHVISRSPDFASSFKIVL
Chain of Cytochrome P450 1A2 (Homo sapiens) (P05177 whole entry, looked up): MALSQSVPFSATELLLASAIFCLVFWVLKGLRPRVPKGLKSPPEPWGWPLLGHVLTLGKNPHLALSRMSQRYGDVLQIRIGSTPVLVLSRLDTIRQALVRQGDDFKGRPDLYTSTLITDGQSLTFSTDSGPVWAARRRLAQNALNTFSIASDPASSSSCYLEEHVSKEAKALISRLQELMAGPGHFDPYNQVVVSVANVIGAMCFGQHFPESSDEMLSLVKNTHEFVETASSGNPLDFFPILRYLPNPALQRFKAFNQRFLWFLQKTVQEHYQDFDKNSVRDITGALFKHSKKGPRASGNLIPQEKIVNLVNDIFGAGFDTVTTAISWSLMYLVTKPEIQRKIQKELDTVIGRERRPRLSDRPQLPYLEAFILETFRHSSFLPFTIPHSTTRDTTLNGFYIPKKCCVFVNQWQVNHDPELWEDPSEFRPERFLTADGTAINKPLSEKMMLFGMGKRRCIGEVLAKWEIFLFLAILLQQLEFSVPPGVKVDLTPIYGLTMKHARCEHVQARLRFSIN
Chain of Cytochrome P450 3A4 (Homo sapiens) (P08684 whole entry, looked up): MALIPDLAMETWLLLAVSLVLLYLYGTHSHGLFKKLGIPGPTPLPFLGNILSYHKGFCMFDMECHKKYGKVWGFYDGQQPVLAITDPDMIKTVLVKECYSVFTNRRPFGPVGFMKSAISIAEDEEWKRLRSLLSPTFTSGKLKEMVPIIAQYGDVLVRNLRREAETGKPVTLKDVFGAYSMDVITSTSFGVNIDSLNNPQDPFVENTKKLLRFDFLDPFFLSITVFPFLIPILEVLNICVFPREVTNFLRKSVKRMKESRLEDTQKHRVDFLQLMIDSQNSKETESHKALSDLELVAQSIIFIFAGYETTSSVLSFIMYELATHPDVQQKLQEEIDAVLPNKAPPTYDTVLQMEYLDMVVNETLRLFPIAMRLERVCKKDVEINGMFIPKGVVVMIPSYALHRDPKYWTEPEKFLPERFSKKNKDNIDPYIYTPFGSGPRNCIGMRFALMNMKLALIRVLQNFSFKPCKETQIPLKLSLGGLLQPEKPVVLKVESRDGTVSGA
Chain of Lysosomal acid glucosylceramidase (Homo sapiens) (P04062 whole entry, looked up): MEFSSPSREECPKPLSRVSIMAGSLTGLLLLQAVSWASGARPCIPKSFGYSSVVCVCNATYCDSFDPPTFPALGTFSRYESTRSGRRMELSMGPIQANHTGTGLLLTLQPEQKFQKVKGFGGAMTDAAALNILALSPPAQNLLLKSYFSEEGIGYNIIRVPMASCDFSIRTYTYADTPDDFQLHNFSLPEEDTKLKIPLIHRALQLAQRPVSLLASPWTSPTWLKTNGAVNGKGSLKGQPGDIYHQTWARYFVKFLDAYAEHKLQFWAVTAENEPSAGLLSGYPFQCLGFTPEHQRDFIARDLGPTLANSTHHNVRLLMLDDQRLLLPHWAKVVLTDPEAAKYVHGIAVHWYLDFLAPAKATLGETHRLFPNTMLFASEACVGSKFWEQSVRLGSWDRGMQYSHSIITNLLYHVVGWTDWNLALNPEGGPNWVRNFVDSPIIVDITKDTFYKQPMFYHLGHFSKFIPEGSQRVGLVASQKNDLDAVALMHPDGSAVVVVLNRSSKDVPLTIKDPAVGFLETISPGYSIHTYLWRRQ
Chain of 3',5'-cyclic-AMP phosphodiesterase 4B (Homo sapiens) (Q07343 whole entry, looked up): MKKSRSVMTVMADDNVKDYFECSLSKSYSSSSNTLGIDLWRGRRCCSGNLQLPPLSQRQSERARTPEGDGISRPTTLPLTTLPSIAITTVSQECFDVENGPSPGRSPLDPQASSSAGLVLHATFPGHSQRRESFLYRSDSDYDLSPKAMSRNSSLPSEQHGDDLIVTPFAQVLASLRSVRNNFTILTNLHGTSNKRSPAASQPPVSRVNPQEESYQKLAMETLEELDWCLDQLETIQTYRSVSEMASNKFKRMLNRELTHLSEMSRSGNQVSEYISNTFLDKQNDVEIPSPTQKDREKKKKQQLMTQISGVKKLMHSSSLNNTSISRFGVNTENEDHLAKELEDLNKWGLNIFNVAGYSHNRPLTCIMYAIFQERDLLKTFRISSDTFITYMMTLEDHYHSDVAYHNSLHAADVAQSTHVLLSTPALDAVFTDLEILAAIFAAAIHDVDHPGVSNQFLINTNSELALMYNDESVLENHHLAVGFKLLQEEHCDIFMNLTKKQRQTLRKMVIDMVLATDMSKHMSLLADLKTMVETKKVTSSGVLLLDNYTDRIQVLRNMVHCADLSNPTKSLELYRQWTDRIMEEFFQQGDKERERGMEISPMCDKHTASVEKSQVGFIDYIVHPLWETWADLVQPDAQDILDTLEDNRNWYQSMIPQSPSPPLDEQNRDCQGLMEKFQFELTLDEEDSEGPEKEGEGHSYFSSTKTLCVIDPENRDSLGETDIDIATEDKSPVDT
Chain of Glucocorticoid receptor (Homo sapiens) (P04150 whole entry, looked up, the tested form may be a part): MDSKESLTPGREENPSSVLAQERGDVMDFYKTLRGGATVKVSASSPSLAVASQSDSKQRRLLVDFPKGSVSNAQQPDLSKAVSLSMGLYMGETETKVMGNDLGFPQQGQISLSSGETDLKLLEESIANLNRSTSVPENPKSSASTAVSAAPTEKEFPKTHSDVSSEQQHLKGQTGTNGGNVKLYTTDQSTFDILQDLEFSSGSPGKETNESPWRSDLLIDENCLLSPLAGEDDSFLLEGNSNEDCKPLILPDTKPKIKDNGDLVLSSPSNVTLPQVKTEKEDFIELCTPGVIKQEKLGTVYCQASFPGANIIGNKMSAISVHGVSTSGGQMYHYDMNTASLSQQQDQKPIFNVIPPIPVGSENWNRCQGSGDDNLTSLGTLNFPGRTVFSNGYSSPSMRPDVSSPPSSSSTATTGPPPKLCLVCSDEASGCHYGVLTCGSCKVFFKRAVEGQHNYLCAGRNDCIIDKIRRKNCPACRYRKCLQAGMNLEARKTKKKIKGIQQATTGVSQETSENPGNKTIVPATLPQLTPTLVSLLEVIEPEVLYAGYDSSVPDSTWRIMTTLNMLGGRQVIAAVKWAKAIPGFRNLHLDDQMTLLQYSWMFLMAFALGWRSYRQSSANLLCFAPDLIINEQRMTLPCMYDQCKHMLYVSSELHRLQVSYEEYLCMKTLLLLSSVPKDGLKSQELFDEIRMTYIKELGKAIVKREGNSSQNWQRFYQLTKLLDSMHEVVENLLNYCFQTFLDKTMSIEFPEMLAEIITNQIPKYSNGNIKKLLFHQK
Chain of DNA repair nuclease/redox regulator APEX1 (Homo sapiens) (P27695 whole entry, looked up): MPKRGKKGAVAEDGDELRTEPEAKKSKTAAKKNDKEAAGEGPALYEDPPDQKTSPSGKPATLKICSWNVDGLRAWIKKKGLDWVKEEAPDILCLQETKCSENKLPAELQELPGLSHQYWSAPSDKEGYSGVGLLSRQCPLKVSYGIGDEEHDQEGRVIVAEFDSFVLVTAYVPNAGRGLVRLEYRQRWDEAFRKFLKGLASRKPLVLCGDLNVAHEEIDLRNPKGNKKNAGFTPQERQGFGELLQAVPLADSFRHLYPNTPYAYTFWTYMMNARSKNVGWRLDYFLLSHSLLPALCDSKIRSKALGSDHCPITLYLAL

Consider `CCCc1ccc(NC(=O)c2ccc3c(c2)NC(=O)CS3)cc1`, for which, in assay [1], the outcome was inactive.
With `C[n+]1cc(P(=S)(c2ccccc2)c2ccccc2)n2ccccc21`, the outcome in assay [1] was inactive.
With `CCOc1ccc(CCNC(=O)c2ccccc2)cc1OCC`, in assay [1], the result was inactive.
Turning to `COc1cccc(CNc2ccc(C(=O)Nc3nccs3)cc2)c1O`, in assay [1], the result was inactive.
`N#C/C(=C\c1ccc(O)c(O)c1)C(N)=S`: the Potency was 12.6 µM (active) and 6.31 µM (active) in assay [2]; > 46 µM (inactive) in [4]; > 46 µM (inactive) in assay [5]; 10 µM (active) in [9]. Moreover, the activity change, negative = inhibition in assay [3] (at 38 µM (top of the series)) is -11.5% (inactive). Moreover, in assay [6], the compound was called inactive. The Potency entry in [7] and in assay [8] was “inactive” in each case.
On to `O=C1CCCC2=C1C(c1[nH]ncc1Cl)N=C(Nc1nc3ccc(F)cc3o1)N2` (stereo not drawn), for which, in [1], the outcome was inactive.
Consider `c1ccc(N2CC[C@@]3(CCCNC3)C2)cc1`, for which the Potency in assay [10] is > 11.4 µM (inactive); in [2], 39.8 µM (active); in [5] it was > 46 µM (inactive); in assay [9], 44.7 µM (active). Moreover, the compound was called inactive in [11], in [12], in [6] and in assay [14]. Besides, the Potency result in [7] and in assay [8] was “inactive” each time. The activity change, negative = inhibition in assay [13] was 5.37% (inactive). For the same compound, the max response came out at 5.01% in [13] (setting [17]) and 10.7% in assay [13] (setting [18]).
For the compound `C=CCN1CCc2cccc3c2C1Cc1ccc(O)c(O)c1-3` (stereo not drawn), the Potency entry in assay [15] was “inactive”. The Potency in assay [9] was 39.8 µM (active).
Turning to `CCOc1ccc(CCNC(=O)c2cc3ncccc3n2Cc2cccc(C)n2)cc1OCC`, the outcome in assay [1] was inactive.
With `Cc1ccc2nc(NC3=NC(c4[nH]ncc4Cl)C4=C(CCCC4=O)N3)oc2c1` (stereo not drawn), the outcome in assay [1] was inactive.
`c1ccc(N2CCCC3(CCNCC3)C2)cc1`: the Potency in assay [10] was > 11.4 µM (inactive); in assay [5], > 46 µM (inactive). The compound was called inactive in assay [11], in assay [12], in [6] and in assay [14]. In addition, the Potency result in assay [2], in [7] and in assay [8] was “inactive” in each case. The activity change, negative = inhibition in [3] (at 7.69 µM (top of the series)) was -13.8% (inactive); in [13] it was 4.45% (inactive). Besides, the max response was determined as 4.47% in [13] (setting [17]) and 14.8% in [13] (setting [18]).
For the compound `O=C(O)[C@@H]1CSC(c2cccnc2)N1` (stereo partly drawn), in assay [14], the outcome was inactive. In assay [9], the Potency entry was “inactive”.
Consider `CN1CC[C@@]2(CCCN(C(=O)c3csnn3)C2)C1`, for which the Potency in [10] is > 11.4 µM (inactive); in [5], > 46 µM (inactive). Also, the result in [11], in [12], in assay [6] and in assay [16] was inactive. In addition, the Potency entry in assay [2] and in assay [7] was “inactive” each time. Moreover, the values for the activity change, negative = inhibition in [3] (at 7.69 µM (top of the series)) and in assay [13] were -23.3% (inactive) and -3.58% (inactive), respectively. Further, the figures for the max response in assay [13] (setting [17]) and in assay [13] (setting [18]) were -13.7% and -16.8%, respectively.
Turning to `C[C@@H]1C[C@@H](O)[C@@]2(O)[C@]13CC(=O)OC[C@]2(C)[C@@](C)(O)C(=O)C3`, in assay [16], the result was inactive.
Consider `Cc1c(P(=S)(c2ccccc2)c2ccccc2)[n+]2ccccc2n1C`, for which the result in assay [1] was inactive.
Consider `CN1CCC2=C[C@@H](O)[C@@H]3OC(=O)c4cc5c(cc4C3C21)OCO5` (stereo partly drawn), for which the outcome in [16] was inactive.
On the same count and under the same terms, under `O=C(O)c1ccc(NC(=O)N2C[C@H]3C[C@@H](C2)c2cccc(=O)n2C3)cc1` stands “inactive”; under `O=C(CN1CCCCC1c1cccnc1)c1ccccc1` (stereo not drawn), “inactive”.
Turning to `c1ccc(N2CCC3(CCNCC3)CC2)nc1`, the Potency is > 11.4 µM (inactive) in assay [10] and > 46 µM (inactive) in assay [5]. The result in assay [11], in assay [12], in [6] and in [14] was inactive. Besides, the Potency result in assay [7] and in assay [8] was “inactive” in each case. For the same compound, the activity change, negative = inhibition in assay [13] was 6.81% (inactive). Moreover, the figures for the max response in assay [13] (setting [17]) and in [13] (setting [18]) were 19.9% and 29.9%, respectively.

The record behind these values is PubChem BioAssay (NCATS).
